Reference: PubChem BioAssay
Active and inactive are the calls of the source. Unless noted, the rule behind the calls is not given here.

Experiments:
[1] = HepG2 liver cancer cell viability effects, profiling panel, resazurin fluorescence, 24 h, PK04 Diversity Set (AID 1172); conditions: higher = more signal
[2] = basal S. cerevisiae growth modulation, no modifier, primary screen, OD600, strain BY4716, 24 h, basal condition (AID 1173); conditions: OD600, 24 h, higher = more signal, called active from +8 up or from −8 down
[3] = MM1S myeloma cell viability, profiling panel, resazurin fluorescence, basal, 24 h, PK04 Diversity Set (AID 1174); conditions: higher = more signal, called active from +8 up or from −8 down;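 note: MM1S multiple myeloma cell line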
[4] = biological target: Dihydroorotate dehydrogenase (quinone), mitochondrial (Plasmodium falciparum (isolate 3D7)) (UniProt Q08210); assay: PfDHODH enzyme inhibitors, primary screen, biochemical, C-terminal His tag, absorbance 600 nm (AID 1175); conditions: DCIP absorbance 600 nm, higher = more signal, called active from +8 up or from −8 down;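 note: recombinant parasite enzyme with a five histidine tag at its C terminus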
Sequence of Dihydroorotate dehydrogenase (quinone), mitochondrial (Plasmodium falciparum (isolate 3D7)) (Q08210 whole entry, looked up): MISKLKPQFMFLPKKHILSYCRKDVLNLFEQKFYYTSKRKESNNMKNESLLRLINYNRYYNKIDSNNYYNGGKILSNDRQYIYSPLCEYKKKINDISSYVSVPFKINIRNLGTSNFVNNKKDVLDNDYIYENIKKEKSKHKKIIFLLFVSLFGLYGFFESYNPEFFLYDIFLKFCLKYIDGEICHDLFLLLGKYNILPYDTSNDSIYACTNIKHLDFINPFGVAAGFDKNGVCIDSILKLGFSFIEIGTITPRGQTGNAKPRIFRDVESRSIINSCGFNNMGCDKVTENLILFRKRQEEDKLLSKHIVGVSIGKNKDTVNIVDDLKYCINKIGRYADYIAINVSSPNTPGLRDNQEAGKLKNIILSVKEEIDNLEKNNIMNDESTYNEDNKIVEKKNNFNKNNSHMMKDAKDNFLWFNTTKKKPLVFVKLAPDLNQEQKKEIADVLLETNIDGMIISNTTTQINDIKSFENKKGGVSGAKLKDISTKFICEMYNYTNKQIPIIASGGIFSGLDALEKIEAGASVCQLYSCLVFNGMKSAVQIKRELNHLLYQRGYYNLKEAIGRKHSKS

[5] = P. aeruginosa biofilm formation inhibitors, primary screen, strain PAO1, LB-PBS medium, absorbance 600 nm (AID 1176); conditions: P. aeruginosa PAO1 growth/biofilm, A600, 12 h; higher = more signal
[6] = S. cerevisiae RM11-1a growth modifiers, primary screen, strain RM11-1a, OD600, basal, 24 h (AID 1177); conditions: OD600, 24 h, higher = more signal, called active from +8 up or from −8 down;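 note: cultures grown under basal conditions with no added stressor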
[7] = E. coli acrAB mutant growth effects, primary screen, E. coli filamentation inducers, strain DRC39, OD650, 24 h (AID 1178); conditions: higher = more signal, called active from +8 up or from −8 down;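 note: growth measured as culture turbidity by optical density at 650 nm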
[8] = E. coli acrAB mutant growth effects, primary screen, E. coli filamentation inducers, strain DRC39, OD650, 48 h (AID 1179);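 note: screen aims at cell division blockers that make cells filament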; conditions: E. coli DRC39 delta-acrAB growth, higher = more signal, called active from +8 up or from −8 down
[9] = RPMI8226 myeloma cell viability, profiling panel, resazurin fluorescence, basal, 24 h, PK04 Diversity Set (AID 1180); conditions: higher = more signal;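 note: RPMI8826 multiple myeloma cell line at 5000 cells per well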
[10] = biological target: E3 ubiquitin-protein ligase XIAP (Homo sapiens) (UniProt P98170); assay: XIAP binders, primary screen, biophysical, small-molecule microarray, fluorescence 635 nm (AID 1181); conditions: small-molecule microarray binding, higher = more signal;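 note: score merges 667 nm emission and signal to noise over triplicate slides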
Sequence of E3 ubiquitin-protein ligase XIAP (Homo sapiens) (P98170 whole entry, looked up): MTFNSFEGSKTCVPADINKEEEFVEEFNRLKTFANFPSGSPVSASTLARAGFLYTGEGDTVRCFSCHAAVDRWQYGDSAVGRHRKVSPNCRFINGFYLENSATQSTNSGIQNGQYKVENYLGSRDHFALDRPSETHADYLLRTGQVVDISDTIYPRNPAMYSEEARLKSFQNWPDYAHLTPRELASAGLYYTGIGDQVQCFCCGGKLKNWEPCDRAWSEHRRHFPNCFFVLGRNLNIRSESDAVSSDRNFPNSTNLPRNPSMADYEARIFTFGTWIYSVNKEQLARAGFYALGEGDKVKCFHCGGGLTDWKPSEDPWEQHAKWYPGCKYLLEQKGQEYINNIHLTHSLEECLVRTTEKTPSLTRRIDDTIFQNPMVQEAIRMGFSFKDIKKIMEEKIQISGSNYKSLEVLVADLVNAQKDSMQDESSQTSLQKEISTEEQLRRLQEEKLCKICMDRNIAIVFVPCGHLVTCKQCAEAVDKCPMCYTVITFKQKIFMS

[11] = tested on: XIP peptide (Xip251-270) binding; assay: small-molecule binders of XIP peptide, primary screen, biochemical, small-molecule microarray, fluorescence 635/667 nm, 0.1 µg/mL protein (AID 1182); conditions: fluorescent protein binding, 635 nm, higher = more signal, called active from +8 up or from −8 down
[12] = tested on: XIP peptide (Xip251-270); assay: small-molecule binders of XIP peptide, primary screen, biochemical, small-molecule microarray, fluorescence 635/667 nm, 0.5 µg/mL protein (AID 1183); conditions: small-molecule microarray binding, fluorescence 635 nm; higher = more signal
[13] = Plasmodium falciparum growth inhibition, primary screen, strain 3D7, DAPI fluorescence, 100 nL (AID 1184);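 note: parasites grown inside human red blood cells in medium with human serum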; conditions: P. falciparum 3D7 growth, 3 d, higher = more signal
[14] = biological target: Homeobox protein Hox-A13 (Mus musculus) (UniProt Q62424); assay: inhibitors of HoxA13-DNA binding, primary screen, biochemical, fluorescence polarization, labeled oligonucleotide (AID 1185); conditions: 15 min, higher = more signal, called active from +8 up or from −8 down
Sequence of Homeobox protein Hox-A13 (Mus musculus) (Q62424 whole entry, looked up): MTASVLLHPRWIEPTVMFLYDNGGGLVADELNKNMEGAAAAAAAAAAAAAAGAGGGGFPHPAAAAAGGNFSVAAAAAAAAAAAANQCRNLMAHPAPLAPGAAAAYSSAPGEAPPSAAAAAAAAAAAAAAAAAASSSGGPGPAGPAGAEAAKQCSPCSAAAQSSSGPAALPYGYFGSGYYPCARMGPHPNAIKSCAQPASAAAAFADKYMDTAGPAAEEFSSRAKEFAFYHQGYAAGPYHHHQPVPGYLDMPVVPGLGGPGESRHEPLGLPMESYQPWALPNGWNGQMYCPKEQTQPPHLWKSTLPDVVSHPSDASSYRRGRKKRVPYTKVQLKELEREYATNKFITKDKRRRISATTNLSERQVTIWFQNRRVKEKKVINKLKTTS

[15] = inhibitors of hydroxyurea-induced Chk1 phosphorylation, primary screen, imaging, HeLa, phospho-Chk1 antibody, percent positive cells (AID 1186); conditions: hydroxyurea-induced phospho-Chk1 immunofluorescence imaging, higher = more signal
[16] = inhibitors of hydroxyurea-induced Chk1 phosphorylation, primary screen, imaging, HeLa, phospho-Chk1 nuclear intensity (AID 1187); conditions: hydroxyurea-induced phospho-Chk1 immunofluorescence imaging, higher = more signal

| Structure (SMILES) | z-score [1] | z-score [2] | z-score [3] | composite z-score [4] | z-score [5] | z-score [6] | z-score [7] | z-score [8] | z-score [9] | composite z-score [10] | composite z-score [11] | composite z-score [12] | z-score [13] | z-score [14] | z-score [15] | z-score [16] |
| --- | --- | --- | --- | --- | --- | --- | --- | --- | --- | --- | --- | --- | --- | --- | --- | --- |
| CC#CCO[Si](C#Cc1ccccc1)(C(C)C)C(C)C | -0.112 | -15.6 (active) | -0.632 (inactive) | 0.108 (inactive) | 0.219 (inactive) | 0.201 (inactive) | -0.244 (inactive) | -0.032 (inactive) | -0.67 | -0.127 | 0.0308 (inactive) | -0.654 | -0.916 | -1.19 (inactive) | 0.988 (inactive) | 0.598 (inactive) |
| CCCCC(CC)C(O)C1C=CC2C(=O)N(c3ccccc3)C(=O)C2N1Nc1ccc(C#N)cc1 (centres undefined) | -0.0318 | -0.847 (inactive) | -0.67 (inactive) | 0.215 (inactive) | 1.7 (inactive) | 0.913 (inactive) | 0.248 (inactive) | 0.0706 (inactive) | -0.661 | 0.212 | 0.742 (inactive) | 0.784 | 0.128 | -1.83 (inactive) | -0.185 (inactive) | -0.153 (inactive) |
| CC(C)[Si]1(C(C)C)OCc2cc(-c3ccc(-c4ccc(Cl)c(Cl)c4)o3)nc(-c3ccccc3)c21 | 0.374 | -0.981 (inactive) | 0.797 (inactive) | 0.107 (inactive) | 0.374 (inactive) | -0.219 (inactive) | -0.28 (inactive) | -0.725 (inactive) | 0.311 | -0.031 | -0.325 (inactive) | 0.716 | 0.138 | -2.02 (inactive) | -0.611 (inactive) | -0.577 (inactive) |
| CC(C)C(CO)N1C(=O)[C@@H]2[C@H]3C(=O)OCC=C[C@H]3OC23C=CCN(c2ccc(Cl)cc2)C(=O)[C@@H]13 (some centres undefined) | -0.0883 | 0.646 (inactive) | 0.679 (inactive) | 1.13 (inactive) | -1.13 (inactive) | 1.48 (inactive) | 0.969 (inactive) | 0.646 (inactive) | 1.08 | -0.21 | 0.331 (inactive) | -0.202 | -0.485 | -3.03 (inactive) | -0.438 (inactive) | -0.468 (inactive) |
| COc1ccc([Si](C)(C)[C@@H]2[C@@H](CCO)O[C@]3(C(=O)N(Cc4cccc(NC(=O)[C@H](C)O)c4)c4ccccc43)[C@H]2C)cc1 | -5.97 | 0.728 (inactive) | -9.06 (active) | 0.554 (inactive) | 1.25 (inactive) | 4.9 (inactive) | 0.0065 (inactive) | -0.811 (inactive) | -6.22 | 0.0479 | 0.789 (inactive) | 0.755 | -2.69 | -5.95 (inactive) | 0.214 (inactive) | -0.189 (inactive) |
| COC(=O)C/C=C/C[C@]1(O)C(=O)N(C)c2ccccc21 | 0.197 | -1.81 (inactive) | 0.913 (inactive) | -0.429 (inactive) | 0.732 (inactive) | -2.6 (inactive) | 2.38 (inactive) | 0.875 (inactive) | 0.547 | -0.0861 | 0.0625 (inactive) | 0.804 | -0.306 | -1.32 (inactive) | -0.866 (inactive) | -0.467 (inactive) |
| CC1CC/C=C\[C@H]2OC34C=CCN(C(C)C)C(=O)[C@H]3N(CCO)C(=O)[C@@H]4C2C(=O)O1 (some centres undefined) | -0.961 | 0.486 (inactive) | 0.802 (inactive) | 0.705 (inactive) | -0.413 (inactive) | 0.651 (inactive) | 0.764 (inactive) | 0.341 (inactive) | 0.838 | 0.0484 | -0.319 (inactive) | -0.472 | -1.22 | -2.91 (inactive) | 0.147 (inactive) | 0.0498 (inactive) |
| [N-]=[N+]=Nc1ccccc1[C@H]1OC(c2ccc(OCCCO)cc2)=N[C@@]1(Cc1ccccc1)C(=O)NCCN1CCOCC1 | -0.564 | -2.44 (inactive) | -1.5 (inactive) | 0.73 (inactive) | 0.314 (inactive) | 0.964 (inactive) | 2.03 (inactive) | 0.627 (inactive) | -1.74 | 0.643 | 0.0125 (inactive) | 0.83 | -2.18 | -2.71 (inactive) | -0.116 (inactive) | 0.205 (inactive) |
| CC(C)[Si](C#C[Si](C(C)C)(C(C)C)C(C)C)(O[C@H](c1ccccc1)c1cn(Cc2ccccc2)nn1)C(C)C | 0.918 | 1.6 (inactive) | 0.869 (inactive) | 0.367 (inactive) | 0.0885 (inactive) | 1.14 (inactive) | -0.177 (inactive) | 0.662 (inactive) | 1.43 | 0.0368 | -0.464 (inactive) | -0.0753 | -0.122 | 0.371 (inactive) | -0.269 (inactive) | -0.216 (inactive) |
